Assay outcomes (PubChem)
Sampled rows, rich in hits. Any-hit rate of the full collection: about 8.6%.
Marburg entry – blocks Marburg virus binding or cell entry | Marburg virus pseudotype entry/binding inhibition, cell-based | Potency, µM (titrated, usually from 49.2 µM), for the others: top-dose activity change, negative = inhibition, usual class: inhibitors | 6.5% of 18,000 active
LASV entry inh – Lassa virus entry inhibition; Lassa virus pseudotyped entry inhibition, cell-based qHTS; Potency, µM (doses to about 49.2 µM), for inactives: at the top dose activity change, negative = inhibition, hits mostly inhibitors; 4.1% of 18,000 active
* hit, by the source's call; ? = inconclusive; . = not tested or not shown; ! = not confirmed by another sample; [ ] = dose if it differs, or a comment. Calls follow the shape of the full dose curve; tested in HEK293 cells. % is scaled to controls: 0 for no effect and ±100 for the full control effect; potency is read from the fitted curve at half-maximal effect.

SMILES | Marburg entry | LASV entry inh
O[C@@](CCN1CCCCC1)(c1ccccc1)[C@@H]1C[C@H]2C=C[C@@H]1C2 | ? | -10%[17.8 µM]
CC(C)(C)c1cc(/C=C(\C#N)C(N)=S)cc(C(C)(C)C)c1O | 4.5µM* | 28µM*
COc1ccccc1CNc1nc(-c2ccccc2CN(C)C)nc2ccccc12 | 11µM* | ?
COc1ccc(OC)c(C(=O)N(Cc2cc3cccc(C)c3nc2N2CCC(O)CC2)C2CC2)c1 | 8% | -27%
CC(C)[C@@]1(NC(=O)[C@@H]2C[C@H]3c4cccc5[nH]cc(c45)C[C@@H]3N(C)C2)O[C@@]2(O)[C@H]3CCCN3C(=O)[C@H](Cc3ccccc3)N2C1=O | 22µM*! | -17%
CC1(OC(=O)CCc2ccccc2)C(=O)C=C2C=C(c3ccc(C#N)cc3)N(Cc3ccccc3)C=C2C1=O (centres undefined) | ? | 10%[8.59 µM]
CNCCCCOc1ccccc1Cc1ccccc1 | 7.1µM* | ?
CC(=O)S[C@H]1CC2=CC(=O)CC[C@@]2(C)[C@H]2CC[C@@]3(C)[C@H](CC[C@]34CCC(=O)O4)[C@@H]12 | -4%[17.8 µM] | -5%[17.8 µM]
CCCCCCCC/C=C\CCCCCCCCCCCC(=O)O | 5% | -7%
CCCS(=O)(=O)NCc1c(C)ncc2c1CCN(C(=O)c1ccc(Cl)cc1)C2 | ? | -1%
COc1ccc(/C=C/C(=O)CC(=O)/C=C/c2cccc(O)c2OC)cc1O | 8.9µM* | 10µM*
O=C(Nc1cccc(N2CCC(NCc3cnn(-c4cccc(F)c4)c3)CC2)c1)c1ccncc1 | 2.5µM* | 7%
Nc1ncnc(Nc2ccc(Cl)cc2)n1 | 20% | 39%
COC(=O)C1=C(C)NC(COC(N)=O)=C(C(=O)OC(C)C)C1c1cccc(Cl)c1Cl (centres undefined) | -24% | ?
O=C(c1ccc(N2CCC(NCCCn3ncc4ccccc43)CC2)cc1)N1CCc2ccccc2C1 | 20µM* | ?
COc1ccc(-c2oc3cc(O[C@@H]4OC(CO)C(O)C(O)C4O)c(OC)c(O)c3c(=O)c2OC)cc1O (some centres undefined) | 7% | ?
C=Cc1c(C)c2cc3[nH]c(cc4nc(cc5nc(cc1[nH]2)C(C)=C5CCC(=O)O)C(CCC(=O)O)=C4C)c(C)c3C=C | -26% | 6%
O=C(c1cccnc1)C1CCCN(Cc2ccc3c(c2)CN(C(=O)c2cccc(Cl)c2)CCO3)C1 (centres undefined) | ? | -14%
O=C(O)c1cccc(/C=C2/C[C@@H]3[C@@H](/C=C/[C@@H](O)C4CCCCC4)[C@H](O)C[C@@H]3O2)c1 | 9% | -6%
C[C@@H]1OC(OC2CC[C@@]3(C)C(CC[C@@]4(C)C3CC=C3C5CC(C)(C)CC[C@]5(C(=O)OC5OCC(O)[C@@H](O)[C@@H]5OC5O[C@@H](C)[C@H](O[C@H]6OC(CO)C(O)C(O)C6O)C(O)C5O)C(O)C[C@@]34C)C2(C)C)C(O)C(O)[C@H]1OC1OCC(O)C(O)[C@H]1O (some centres undefined) | ? | 11µM*
Fc1ccccc1-c1nc(-c2ccccc2)oc1NC1CCCCC1 | 14% | ?
COc1cc(C=C2CCC/C(=C\c3ccc(O)c(OC)c3)C2=O)ccc1O | ? | 32µM*
COc1ccc(OC)c(-c2ccc(O)c(CN3CCc4c([nH]c5ccccc45)C3)c2)c1 | 13µM* | ?
COC(=O)C/C=C/[C@@H](C)[C@H](O)c1ccccc1Br | 6% | -2%
CC1(OC(=O)c2cnc3ccccc3n2)C(=O)C=C2C=C(c3ccc(C#N)cc3)OC=C2C1=O (centres undefined) | 8% | ?
SMILES | Marburg entry | LASV entry inh
C[C@@H](CN1c2ccccc2Sc2ccccc21)N(C)C | 10µM* | -14%[17.8 µM]
COC1=C[C@H](C(=O)NCc2ccc(OC)cc2)C(C)C(c2ccccc2)CC1=O (some centres undefined) | 3%[8.59 µM] | -22%[8.59 µM]
O=C(Nc1ccc([N+](=O)[O-])cc1)Nc1ccc([N+](=O)[O-])cc1 | ? | -19%
CCCCNc1ccc(C(=O)OCCN(C)C)cc1 | ? | -2%
Cc1c(C(=O)NCCCc2ccncc2)cnn1-c1nccc(-c2ccccc2F)n1 | ? | -12%
Cc1cc(C(=O)Nc2cccc(-c3nc(CNC(=O)c4ccccc4C(F)(F)F)c(C)o3)c2)c(C)o1 | -28% | ?
COC(C)(C)CCCC(C)C/C=C/C(C)=C/C(=O)OC(C)C (centres undefined) | 15% | 14µM*!
CN1CCCCC1CCN1c2ccccc2Sc2ccc(S(C)=O)cc21 (centres undefined) | 8.9µM*! | ?
OCC(O)CO | -8% | 3%
CC(C)(N)Cc1ccc(Cl)cc1 | ? | 4%
CCCCC(CC)COC(=O)c1ccc(N(C)C)cc1 (centres undefined) | -69% | -21%
COc1cc(NC(C)CCCN)c2ncccc2c1 (centres undefined) | ? | 7%
CCCCC1C(=O)N(c2ccccc2)N(c2ccc(O)cc2)C1=O (centres undefined) | 48%[17.8 µM] | ?
CCN(CC)Cc1cc(Nc2ccnc3cc(Cl)ccc23)ccc1O | 5µM* | ?
CN1CCN(C2Cc3ccccc3Sc3ccc(S)cc32)CC1 (centres undefined) | 13µM* | ?
COc1cc(OC)c(OC)cc1CN1CCCC(c2nc(C)ncc2-c2ccc(F)cc2)C1 (centres undefined) | 11µM* | -13%
S=C=NCc1ccccc1 | 14% | 10%
CN1CCCN(C(c2ccccc2)c2ccc(Cl)cc2)CC1 (centres undefined) | 7.1µM* | 22µM*
CCCCCCC[N+](CC)(CC)CCCCc1ccc(Cl)cc1 | ? | 5µM*
CCCCCCCCCCCCC[N+](C)(C)Cc1ccccc1 | 8.9µM* | 18µM*
COc1cc(Nc2c(C#N)cnc3cc(OCCCN4CCN(C)CC4)c(OC)cc23)c(Cl)cc1Cl | 7.1µM* | ?
N[C@@H](Cn1cc(I)c(=O)[nH]c1=O)C(=O)O | 2% | -17%
Nc1ncnc2c1ncn2[C@@H]1O[C@@H]2CO[P@](=O)(S)O[C@H]2[C@H]1O | 9% | 9%
COC(=O)CC1c2ccccc2C=C(C)N1C(=O)OC (centres undefined) | 20% | -8%
COc1cc(/C=C/C(=O)O[C@H]2CC[C@]34C[C@]35CC[C@]3(C)[C@@H]([C@H](C)CCC=C(C)C)CC[C@@]3(C)[C@@H]5CC[C@H]4C2(C)C)ccc1O | 1% | 25µM*!
SMILES | Marburg entry | LASV entry inh
COc1ccc2c(c1)c(CC(=O)OCC(=O)O)c(C)n2C(=O)c1ccc(Cl)cc1 | 22% | -3%
CCCCOc1cc(C(=O)OCCN(CC)CC)ccc1N | -16%[17.8 µM] | -15%[17.8 µM]
CCC(=O)OC1(C)C(=O)C=C2C=C(/C=C/COC)OC=C2C1=O (centres undefined) | -14% | 0%
COC(=O)CCC(=O)OC1(C)C(=O)C=C2C=C3CCCN3C=C2C1=O (centres undefined) | -43%[8.59 µM] | -15%[8.59 µM]
C=C1C(=O)OC2CC1C(OC(C)=O)CC(C)=CCCC(C)=CCC[C@@]2(C)O (some centres undefined) | 16µM* | 11µM*
COC(=O)[C@H]1C(OC)[C@@H](OC(=O)c2cc(OC)c(OC)c(OC)c2)C[C@@H]2CN3CCc4c([nH]c5cc(OC)ccc45)[C@H]3C[C@H]21 (some centres undefined) | -6% | 1%
COc1ccccc1[C@@H]1C(c2cccc(C)c2)=NN(c2ccccc2)[C@H]1C(=O)N1CCOC1=O | ? | -25%
COCCCOc1ccnc(CS(=O)c2nc3ccccc3[nH]2)c1C (centres undefined) | 74% | 27%
Cc1cnc(C)c(-c2cc(F)cc3c2OC(CNC(=O)C2CCOC2)C3)n1 (centres undefined) | -16% | -7%
NC(Cc1cc(I)c(Oc2ccc(O)c(I)c2)c(I)c1)C(=O)O (centres undefined) | -2% | -20%
